Measured values reported in the supplement of paper PMC10646978.
± gives the standard deviation.

Assays:
Conditions in all cases: modulator concentration 10 µM
[1] = system: RAW-Dual (murine macrophage reporter line); assay: NF-kB reporter (SEAP) activity fold change vs agonist alone; higher = enhanced NF-kB activity
Outline: (§1)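 Overnight stimulation with a PRR agonist followed pre-incubation for 1 hour at 37 °C with compound at 10 μM final. This was done in RAW-Dual murine macrophage reporter cells seeded at 50 000 per well in 384-well plates. NF-κB (SEAP, QUANTI-Blue absorbance at 620 nm) and IRF (Lucia luciferase, QUANTI-Luc luminescence) were read from the supernatant. Each reporter's fold change relative to the mean agonist-only control on the same plate was averaged over replicate plates.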

[2] = system: RAW-Dual (murine macrophage reporter line); assay: IRF reporter (Lucia luciferase) activity fold change vs agonist alone; higher = enhanced IRF activity
Outline: as §1

[3] = system: RAW-Dual (murine macrophage reporter line); assay: viability score (confluency relative to resting cells, overnight) (fraction); higher = more viable, active = viable (0.7 or more)
Outline: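 A compound met the cutoff when both of two confluency masks exceeded 70% of resting cells. Those masks were made with IncuCyte software from IncuCyte images of RAW-Dual macrophages treated overnight at 10 μM final. This is the basis of the viability score, which is confluency relative to resting cells.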

[4] = agonist: CpG ODN 1826 0.5 ug/mL

| Structure (SMILES) | NF-kB reporter [1, 4] | NF-kB reporter ([1]; agonist: LPS 0.1 ug/mL) | NF-kB reporter ([1]; agonist: MPLA […]) | IRF reporter ([2]; agonist: 3'3'-cGAMP 10 ug/mL) | IRF reporter ([2]; agonist: LPS 0.1 ug/mL) | IRF reporter ([2]; agonist: MPLA […]) | viability score [3] |
| --- | --- | --- | --- | --- | --- | --- | --- |
| O=c1cc(O)c(Cl)c[nH]1 | 0.953 ± 0.11 | 0.952 ± 0.15 | 1 ± 0.052 | 1.01 ± 0.12 | 0.925 ± 0.033 | 0.839 ± 0.13 | 0.996 (active) |
| c1ccc(OCCOc2ccc(Nc3ccnc4cc5ccccc5cc34)cc2)cc1 | 0.294 ± 0.05 | 1.04 ± 0.067 | 1.8 ± 0.17 | 0.896 ± 0.035 | 1.48 ± 0.13 | 1.78 ± 0.17 | 0.23 (inactive) |
| Cc1cc(=O)n2c(-c3cccc(NC(=O)c4ccc(C(F)(F)F)cc4)c3)csc2n1 | 0.824 ± 0.044 | 1.12 ± 0.09 | 1.68 ± 0.46 | 0.731 ± 0.035 | 1.28 ± 0.21 | 1.5 ± 0.44 | 0.99 (active) |
| CCn1cc(C(=O)NN)c(=O)c2cc(F)c(N3CCCCCC3)cc21 | 0.966 ± 0.076 | 0.98 ± 0.091 | 0.979 ± 0.12 | 0.965 ± 0.035 | 1.29 ± 0.11 | 1.19 ± 0.12 | 1.01 (active) |
| CC1CC(=CC=CN(C)C)C(=O)C(=CC=CN(C)C)C1 (configuration not stated) | 1.04 ± 0.17 | 1 ± 0.085 | 0.917 ± 0.099 | 0.888 ± 0.043 | 1.22 ± 0.23 | 1.32 ± 0.28 | 1 (active) |
| CCOc1ccc(C(=O)NCc2cccnc2)cc1Br | 1.23 ± 0.07 | 1.06 ± 0.14 | 1.04 ± 0.036 | 0.911 ± 0.058 | 0.934 ± 0.14 | 1.08 ± 0.26 | 0.999 (active) |
| C=CC(=O)Nc1cccc(Oc2nc(Nc3ccc(N4CCN(C)CC4)cc3)nc3ccsc23)c1 | 0.0541 ± 0.0029 | 0.0574 ± 0.0052 | 0.184 ± 0.036 | 0.0243 ± 0.0019 | 0.0856 ± 0.0056 | 0.0904 ± 0.035 | 0.0526 (inactive) |
| O=C(Nc1ccc(NS(=O)(=O)c2ccc(Cl)cc2)cc1)c1ccccc1 | 1 ± 0.082 | 1.03 ± 0.091 | 0.911 ± 0.07 | 0.977 ± 0.03 | 1.26 ± 0.091 | 0.955 ± 0.3 | 1.02 (active) |
| CCC(C(=O)Nc1cc(Cl)cc(Cl)c1)c1ccccc1 (configuration not stated) | 0.851 ± 0.05 | 1.16 ± 0.098 | 1.11 ± 0.045 | 1.09 ± 0.083 | 1.11 ± 0.062 | 0.97 ± 0.12 | 0.991 (active) |
| O=c1cc(CO)occ1O | 0.97 ± 0.075 | 0.901 ± 0.076 | 1.06 ± 0.11 | 1.04 ± 0.041 | 1.28 ± 0.12 | 1.33 ± 0.19 | 1.03 (active) |
| OCCN(CCO)c1nc(N2CCCCC2)c2nc(N(CCO)CCO)nc(N3CCCCC3)c2n1 | 1.58 ± 0.22 | 1.39 ± 0.35 | 1.06 ± 0.07 | 0.502 ± 0.022 | 1.18 ± 0.18 | 1.28 ± 0.17 | 0.984 (active) |
| CCCCc1ncc(/C=C(\Cc2cccs2)C(=O)O)n1Cc1ccc(C(=O)O)cc1.CS(=O)(=O)O | 1.08 ± 0.081 | 1.11 ± 0.055 | 1.03 ± 0.039 | 0.927 ± 0.062 | 0.973 ± 0.077 | 0.836 ± 0.079 | 1 (active) |
| Cc1cc(Cl)ccc1NC(=O)c1ccc(CN2CCN(c3ccccc3)CC2)cc1 | 0.684 ± 0.053 | 0.999 ± 0.07 | 0.978 ± 0.085 | 0.803 ± 0.037 | 1.07 ± 0.069 | 1.2 ± 0.11 | 1.02 (active) |
| Cc1ccc2nc(C)c(NC(=O)c3ccc4ccccc4n3)c(=O)n2c1 | 0.787 ± 0.25 | 1.03 ± 0.14 | 0.823 ± 0.091 | 0.793 ± 0.04 | 1.02 ± 0.061 | 1.1 ± 0.23 | 0.994 (active) |
| C#CCC(Cc1cnc2nc(N)nc(N)c2n1)c1ccc(C(=O)N[C@@H](CCC(=O)O)C(=O)O)cc1 (some centres not stated) | 0.605 ± 0.045 | 0.856 ± 0.14 | 0.778 ± 0.038 | 0.774 ± 0.18 | 0.955 ± 0.032 | 0.911 ± 0.083 | 0.667 (inactive) |
| CCOC(=O)[C@@H](N)Cc1ccc(-c2cc(O[C@H](c3ccc(Cl)cc3-n3ccc(C)n3)C(F)(F)F)nc(N)n2)cc1.O=C(O)CNC(=O)c1ccccc1 | 0.504 ± 0.06 | 0.512 ± 0.053 | 0.937 ± 0.11 | 0.734 ± 0.043 | 0.787 ± 0.026 | 3.54 ± 0.34 | 0.119 (inactive) |
| CC(=O)N=C1NC(=O)C(=Cc2ccc(C)o2)S1 | 0.92 ± 0.088 | 0.847 ± 0.067 | 0.965 ± 0.026 | 0.817 ± 0.065 | 0.895 ± 0.082 | 0.823 ± 0.083 | 0.995 (active) |
| CS(=O)(=O)O.N#CC1(c2ccc(NC(=O)c3cccnc3NCc3ccncc3)cc2)CCCC1 | 0.394 ± 0.03 | 0.69 ± 0.033 | 0.547 ± 0.052 | 0.396 ± 0.019 | 1 ± 0.074 | 0.99 ± 0.083 | 0.992 (active) |
| CCN(CC)c1ccc2cc(-c3nnc(NCc4ccccc4)s3)c(=O)oc2c1 | 1.12 ± 0.15 | 1.14 ± 0.072 | 0.912 ± 0.07 | 0.598 ± 0.026 | 1.47 ± 0.25 | 1.28 ± 0.22 | 0.997 (active) |
| Cc1cc(=O)n(-c2ccccc2)n1C | 0.98 ± 0.18 | 1.02 ± 0.08 | 0.99 ± 0.095 | 1.02 ± 0.033 | 1.27 ± 0.18 | 1.22 ± 0.14 | 0.995 (active) |
| CC(=O)Nc1nnc(CCS(=O)(=O)c2ccc(Br)cc2)s1 | 0.951 ± 0.054 | 1.05 ± 0.064 | 0.93 ± 0.079 | 0.908 ± 0.032 | 1.46 ± 0.094 | 1.16 ± 0.12 | 1.01 (active) |
| CN1CCN(c2ccc(C(=O)Nc3n[nH]c4ccc(Cc5cc(F)cc(F)c5)cc34)c(NC3CCOCC3)c2)CC1 | 0.971 ± 0.043 | 1.21 ± 0.097 | 1.87 ± 0.11 | 0.129 ± 0.0061 | 0.482 ± 0.14 | 0.465 ± 0.13 | 0.947 (active) |
| N#CCCC1(CCC#N)S(=O)(=O)CC(c2ccc(Cl)cc2)CS1(=O)=O | 0.67 ± 0.04 | 0.909 ± 0.056 | 0.623 ± 0.05 | 0.915 ± 0.031 | 1.26 ± 0.087 | 1.04 ± 0.091 | 0.97 (active) |
| NC(=O)[C@@H](CCC(F)(F)F)N(Cc1ccc(-c2ncon2)cc1F)S(=O)(=O)c1ccc(Cl)cc1 | 0.744 ± 0.062 | 1.04 ± 0.049 | 1.31 ± 0.16 | 0.949 ± 0.051 | 1.43 ± 0.084 | 1.58 ± 0.13 | 0.997 (active) |
| Cl.Clc1ccccc1CN1CCc2sccc2C1 | 0.93 ± 0.092 | 0.952 ± 0.11 | 0.916 ± 0.024 | 0.902 ± 0.05 | 1.01 ± 0.14 | 1.1 ± 0.25 | 0.992 (active) |
| COC(=O)C1=C(C)NC(=Cc2c(F)cccc2Cl)C1=O | 0.944 ± 0.17 | 0.966 ± 0.077 | 0.963 ± 0.11 | 0.876 ± 0.023 | 1.23 ± 0.19 | 1.13 ± 0.16 | 0.985 (active) |
